Screening results as filed in PubChem BioAssay.
NPR1 antag: blocks ANP-stimulated signaling of human Npr1 receptor; P16066; HEK293 hNpr1 GloSensor cGMP, ANP-stimulated luminescence; Potency, µM (series often up to 46.3 µM), for inactives: at the top dose activity change, negative = inhibition, usual class: inhibitors; 76,000 compounds, 1.6% hits; AID 1347048; calls by dose curve; note: nearly all actives have a fitted effect of over 60% in size
Target sequence (P16066 whole entry, looked up): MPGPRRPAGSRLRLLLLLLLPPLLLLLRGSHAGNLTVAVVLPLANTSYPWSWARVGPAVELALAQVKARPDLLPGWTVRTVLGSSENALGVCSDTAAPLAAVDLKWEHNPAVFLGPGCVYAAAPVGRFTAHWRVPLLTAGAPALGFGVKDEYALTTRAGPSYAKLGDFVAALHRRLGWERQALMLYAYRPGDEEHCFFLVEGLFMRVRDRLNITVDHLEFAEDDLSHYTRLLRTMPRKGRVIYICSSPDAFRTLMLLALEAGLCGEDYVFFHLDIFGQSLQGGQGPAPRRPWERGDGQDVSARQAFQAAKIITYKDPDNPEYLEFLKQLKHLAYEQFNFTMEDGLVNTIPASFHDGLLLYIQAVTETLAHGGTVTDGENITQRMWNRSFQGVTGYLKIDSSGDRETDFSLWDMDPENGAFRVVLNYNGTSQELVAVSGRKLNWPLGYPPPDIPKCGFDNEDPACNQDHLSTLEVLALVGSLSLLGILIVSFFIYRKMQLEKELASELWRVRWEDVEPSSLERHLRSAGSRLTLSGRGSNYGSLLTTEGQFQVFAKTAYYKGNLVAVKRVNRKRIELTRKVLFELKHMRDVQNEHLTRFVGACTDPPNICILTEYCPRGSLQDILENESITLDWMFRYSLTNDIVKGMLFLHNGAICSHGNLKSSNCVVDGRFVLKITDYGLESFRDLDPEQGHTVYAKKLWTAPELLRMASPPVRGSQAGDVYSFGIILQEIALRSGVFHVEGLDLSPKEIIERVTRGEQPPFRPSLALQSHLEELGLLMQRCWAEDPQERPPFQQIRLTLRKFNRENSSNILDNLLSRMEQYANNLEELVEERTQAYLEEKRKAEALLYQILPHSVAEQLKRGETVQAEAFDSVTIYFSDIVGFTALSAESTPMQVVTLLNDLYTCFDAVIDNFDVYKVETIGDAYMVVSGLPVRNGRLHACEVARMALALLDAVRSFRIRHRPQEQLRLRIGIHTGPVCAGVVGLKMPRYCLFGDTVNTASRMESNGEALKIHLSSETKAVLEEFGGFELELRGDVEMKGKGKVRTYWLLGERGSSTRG
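HEK293 cells stably expressing human Npr1 and cGMP GloSensor pGS-40F, loaded 2 h with 2% GloSensor reagent, given compound 30 min at room temperature. Luminescence read before and 20 min after 0.1 nM hNppA.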
Luciferase inh: Photinus pyralis luciferase inhibition; P08659; purified P. pyralis luciferase, luminescence, biochemical; Potency, µM (doses to about 115 µM), actives largely listed as inhibitors; 76,000 compounds, 2.5% hits; AID 1347043; note: nearly all actives have a fitted effect of over 65% in size
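Biochemical qHTS: compound (6-point titration) added to 10uM D-luciferin plus 10uM ATP in Tris acetate pH 7.5 buffer with Mg, Tween-20 and BSA, then purified enzyme at 10nM; light output imaged.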
HEK293 tox: cytotoxic compounds in HEK 293 cells; 94,000 compounds, 6.6% hits; Potency, µM (highest dose often 115 µM), for inactives: at the top dose activity change, negative = cytotoxicity, actives largely listed as inhibitors; HEK 293 viability, ATP luminescence (CellTiter-Glo), 48-72 h; note: nearly all actives have a fitted effect of over 60% in size
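HEK 293 cells seeded at 250 cells/well were exposed to compound for 48 or 72 hr at 37 degree Celsius. Viability taken as ATP content by CellTiter-Glo luminescence.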
NIH3T3 tox: NIH 3T3 cell cytotoxicity | NIH 3T3 viability, CellTiter-Glo ATP luminescence, 48-72 h | Potency, µM (highest dose often 96.7 µM), for inactives: top-dose activity change, negative = cytotoxicity, most hits filed as inhibitors | 94,000 compounds, 4.3% hits | AID 1345082; note: nearly all actives have a fitted effect of over 55% in size
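NIH 3T3 cells at 400 cells/well received 23 nL of compound by pintool and were incubated 48 or 72 h at 37 °C. Viability was read as ATP-coupled CellTiter-Glo luminescence.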
Numbers without * were called inactive; i = inactive; ? = inconclusive; . = no result given; [ ] = another dose, or the depositor's remark. Shown are actives, neighbours in structure and some others; about 11% of the full set was active somewhere. Unless noted, calls come from the whole dose curve; as a rule, active = well fitted curve in the direction sought with a large enough effect; inconclusive = small, poorly fitted or top-dose-only effect, or another doubt; inactive = no such curve, though single readings can be large; an effect the other way counts as inactive or inconclusive. % is set by controls: 0 for no effect and ±100 for the full control effect; potency is the fitted concentration of half-maximal effect.

SMILES	NPR1 antag	Luciferase inh	HEK293 tox	NIH3T3 tox
O=c1[nH]c(C2CCCN(Cc3cccs3)C2)nc2ccc(F)cc12 (stereo not given)	-3%	i	?	?
O=C(c1ccc2cc[nH]c2c1)N1CCC2(CC1)CC(Cc1cccc(F)c1)CCO2 (stereo not given)	-25%	i	?	?
CC(C)C(=O)N1CCC2(CC1)OCC(C(=O)NCc1ccc3c(c1)OCO3)N2C(=O)c1ccccc1 (stereo not given)	8%	i	-24%	-24%
COc1ccc(CN2CCCC3(C2)C(=NC2CCCCC2)NC(=O)N3c2cc(F)cc(F)c2)cc1 (stereo not given)	.	.	45µM*	?
CN(C)CCCn1ccnc1C1CCCN(C(=O)N(C)c2ccccc2)C1 (stereo not given)	4%	i	3%	-22%
CCCNC(=O)N(C1CCOCC1)C1CCN(C(=O)c2ccc(OC)nc2OC)CC1	6%	i	-7%	i
O[C@@H]1C[C@@H](c2nc(-c3ccc4c(c3)OCO4)no2)N(Cc2ccccc2)C1	-5%[70.6 µM]	50µM*	?	?
c1ccc(CNC[C@H]2Cn3c(-c4ccc5c(c4)OCCO5)cnc3CO2)cc1	-23%[70.6 µM]	i	?	-22%[138 µM]
CC(C(=O)N1CC(n2cc(C(=O)NCC3CC3)nn2)C1)c1ccccc1 (stereo not given)	.	.	4%	i
Cc1ccc(C2Cn3nnc(-c4nc(-c5cccc(Cl)c5)no4)c3CO2)c(C)c1 (stereo not given)	1%	i	13%	-1%
COc1ccccc1C(=O)N1CCCn2nc(C)c(-c3ccccc3OCc3ccccc3)c21	-2%	i	?	?
O=C(NCCOc1ccccc1)c1nc2c(o1)CCN(Cc1cc(F)ccc1F)CC2	-4%[70.6 µM]	i	?	?
O=c1cc(-c2cccnc2)oc2c(-c3ccccc3F)nccc12	1%[70.6 µM]	i	?	20µM*
COc1ccc(-c2noc(-c3cccn3CC(=O)N(C)c3ccccc3)n2)cc1F	-1%	i	7%	i
Cn1ccc2c(C(=O)NCCc3cnc[nH]3)nc(-c3cnn(Cc4ccccc4)c3)cc21	-6%[70.6 µM]	i	?	79µM*
COc1ccccc1CN1CCc2nc(C(=O)Nc3nc(C)cs3)oc2CC1	-12%[70.6 µM]	25µM*	?	?
CC(C)(C)OC(=O)NCCCC(=O)N1CCC(n2c(=O)[nH]c3ccccc32)CC1	20µM*	i	?	-30%
Cc1ccc(-c2cc(C(=O)N3CCC(c4nc(C5CCOCC5)no4)C3)c3ccccc3n2)cc1C (stereo not given)	?	0.32µM*	11µM*	?
CC#CCn1cc2c3c(cccc31)[C@H](CC(C)C)N[C@H](C(=O)NCCN(C)C)C2	-11%[70.6 µM]	i	28µM*	40µM*
COc1ccc(-c2ccc3ncc(Nc4ccc(C(N)=O)cc4)n3n2)cc1OC	2%[70.6 µM]	i	?	18µM*
Cc1ccc(NC(=O)c2cn3cc(-c4ccccc4)sc3n2)cc1	.	.	-21%[172 µM]	-30%[138 µM]
Cc1ccc(-c2nccn3cc(C(=O)NCC(C)C)nc23)cc1	-8%	i	40µM*	?
O=C(NCCCc1ccccc1)c1cc2n(n1)CC(c1ccc3c(c1)OCO3)OC2 (stereo not given)	-23%	i	?	28µM*
Cc1nn2c(c1-c1ccccc1Oc1ccccc1)N(C(=O)c1cccc(C#N)c1)CCC2	-19%[70.6 µM]	i	71µM*	?
CCN1c2cc(C(=O)NCCC3=CCCCC3)ccc2C(=O)N2CCCCC21 (stereo not given)	-10%	i	45µM*	?
CCOCC(=O)N1CCN(c2nnnn2-c2ccccc2)CC(O)C1 (stereo not given)	0%	i	0%	i
O=C(NC1CCCCCC1)c1ccc2nc(-c3ccnc(Cl)c3)oc2c1	.	.	?	-19%[138 µM]
c1ccc(OCCNc2nc(-c3cccnc3)nc3c2CCNCC3)cc1	?	i	?	32µM*
